Data reported in the supplement of paper PMC10849652.
Of roughly 7,900 targets only a part is listed; those with a hit were picked by preference. About 0.6% of all pairs of compound and target were hits.

What was measured:
Assay in all cases: log2 fold change, soluble protein after heating vs DMSO (PISA); higher = thermal stabilisation; K562 cells, 10 uM, 30 min; active = over 0.2 and 3.5 SD of the protein, either way, in both replicates (recomputed)
erlotinib = compound: C#Cc1cccc(Nc2ncnc3cc(OCCOC)c(OCCOC)cc23)c1 [erlotinib]
Procedure, shortened: (§1)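 Quantification of soluble protein used TMTpro 16plex LC-MS/MS, with channel sums equalised. Samples were the supernatant after 21,000xg for 90 min of pooled aliquots from K562 cells (2×10^6 cells/mL) treated with 10 μM compound for 30 min, heated for 3 min over 48°C-58°C, and extracted in PBS with 0.5% NP-40 at 4°C. Values, from duplicates, describe thermal stability against control samples on a log2 fold-change scale.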

[1] = compound: C/C(=N\NC(=O)C1=CC(=CC=C1)S(=O)(=O)N2CCOCC2)/C3=C(C=CC(=C3)Cl)O
Procedure, shortened: as §1

[2] = compound: C1=CC(=CC=C1C2=NC3=C(N2)C=C(C=C3)C(=O)N)OC4=CC=C(C=C4)Cl
Procedure, shortened: as §1

[3] = compound: C1=CC2=C(C=CC(=C2)/C=C\3/C(=O)NC(=NCC4=CC=CS4)S3)N=C1
Procedure, shortened: as §1

[4] = compound: C1=CC2=NC=CN=C2C=C1/C=C/3\C(=O)NC(=O)S3
Procedure, shortened: as §1

[5] = compound: C1=CC=C(C=C1)C2=NC(=C(N2)C3=CC=NC=C3)C4=CC(=C(C=C4)Cl)O
Procedure, shortened: as §1

[6] = compound: C1=CC=C2C(=C1)C3=NNC4=CC=CC(=C43)C2=O
Procedure, shortened: as §1

[7] = compound: C1CCN(C1)C(=O)NC2=CC=CC(=C2)NC3=NC=C(C(=N3)NCCC4=CN=CN4)Br
Procedure, shortened: as §1

[8] = compound: C1CN(CCC1(CC2=CC=C(C=C2)Cl)N)C3=NC=NC4=C3C=CN4
Procedure, shortened: as §1

IRAK-1-4 Inhibitor I = compound: C1COCCN1CCN2C3=CC=CC=C3N=C2NC(=O)C4=CC(=CC=C4)[N+](=O)[O-] [IRAK-1-4 Inhibitor I]
Procedure, shortened: as §1

ibrutinib = compound: C=CC(=O)N1CCC[C@@H](n2nc(-c3ccc(Oc4ccccc4)cc3)c3c(N)ncnc32)C1 [ibrutinib]
Procedure, shortened: as §1

[9] = compound: CC(=O)c1cnc2ccc(-c3cc(Cl)c(O)c(Cl)c3)nc2c1N[C@H]1CC[C@H](CN(C)C)CC1
Procedure, shortened: as §1

ralimetinib = compound: CC(C)(C)Cn1c(N)nc2ccc(-c3[nH]c(C(C)(C)C)nc3-c3ccc(F)cc3)nc21 [ralimetinib]
Procedure, shortened: as §1

[10] = compound: CC(C)C1=C2N=C(C=C(N2N=C1)NCC3=CC=CC=C3)NCCCCCCN
Procedure, shortened: as §1

[11] = compound: CC(C)C[C@@H](C=O)NC(=O)[C@H](CC(C)C)NC(=O)[C@H](CC(C)C)NC(=O)OCc1ccccc1
Procedure, shortened: as §1

pinometostat = compound: CC(C)N(C[C@H]1O[C@@H](n2cnc3c(N)ncnc32)[C@H](O)[C@@H]1O)[C@H]1C[C@@H](CCc2nc3cc(C(C)(C)C)ccc3[nH]2)C1 [pinometostat]
Procedure, shortened: as §1

[12] = compound: CC1=C(C(CC(=O)N1)C2=CC=C(C=C2)C(F)(F)F)C(=O)NC3=C(C=C4C(=C3)C=NN4)F
Procedure, shortened: as §1

[13] = compound: CC1=C(C2=C(C=C1)C(=O)C3=CC=CC=C3N2CCCN)C
Procedure, shortened: as §1

[14] = compound: C1=CC(=C(C=C1Cl)C2=NC3=NC=CN=C3C(=N2)NC4=CC=NC=C4)F
Procedure, shortened: as §1

[15] = compound: CC(C)(O)CC(=O)NCCn1ccc2ncnc(Nc3ccc(Oc4cccc(C(F)(F)F)c4)c(Cl)c3)c21
Procedure, shortened: as §1

Measured: log2 fold change

SLC39A11 (UniProt Q8N1S5)
inactive: erlotinib -0.042 | [1] -0.009 | [2] 0.05 | [3] 0.043 | [4] 0.009 | [5] 0.07 | [6] 0.053 | [7] -0.144 | [8] 0.019 | IRAK-1-4 Inhibitor I 0.092 | ibrutinib 0.066 | [9] 0.051 | ralimetinib 0.012 | [10] -0.117 | [11] -0.051 | pinometostat -0.085 | [12] -0.024 | [13] 0.07

SNX2 isoform 2 (UniProt O60749)
inactive: [1] -0.244 | [14] 0.091 | [3] 0.402 | [4] -0.186 | [6] -0.033 | IRAK-1-4 Inhibitor I 0.091 | ibrutinib 0.151 | [9] -0.039 | [15] -0.377 | pinometostat -0.094

SLC35B1 isoform 2 (UniProt P78383)
inactive: erlotinib -0.024 | [14] -0.008 | [2] 0.127 | [4] 0.018 | [5] 0.085 | [7] -0.021 | [8] 0.271 | IRAK-1-4 Inhibitor I -0.067 | ibrutinib 0.09 | ralimetinib -0.184 | [15] -0.217 | [10] -0.04 | [11] 0.038 | pinometostat 0.065 | [12] -0.086 | [13] 0.011

TK1 (UniProt K7ERV3)
inactive: [1] 0.063 | [14] -0.011 | [3] 0.028 | [4] -0.006 | [5] -0.069 | [6] 0.037 | [7] -0.015 | [8] 0.061 | ibrutinib -0.033 | [9] -0.071 | ralimetinib -0.025 | [15] -0.122 | [11] 0.078 | [12] 0.004 | [13] -0.037

SMPD4 isoform 2 (UniProt Q9NXE4)
inactive: [1] -0.001 | [3] 0.134 | [4] -0.027 | [6] -0.003 | [7] -0.011 | [8] 0.05 | IRAK-1-4 Inhibitor I 0.016 | ibrutinib -0.156 | [9] 0.196 | pinometostat 0 | [13] 0.115

STK17B (UniProt O94768)
inactive: erlotinib 0.128 | [2] 0.072 | [4] -0.169 | IRAK-1-4 Inhibitor I -0.12 | ibrutinib -0.235 | [10] -0.262 | pinometostat 0.033

SLC8B1 (UniProt Q6J4K2)
inactive: erlotinib 0.111 | [1] 0.089 | [2] 0.003 | [3] -0.039 | [4] 0.095 | [5] 0.016 | [6] 0.032 | IRAK-1-4 Inhibitor I 0.096 | ibrutinib -0.091 | [9] 0.112 | ralimetinib -0.093 | [10] -0.378 | [11] 0.048 | pinometostat 0.019

TENT5C (UniProt Q5VWP2)
inactive: erlotinib -0.117 | [2] 0.087 | [4] 0.023 | [5] -0.104 | [7] -0.025 | [8] -0.017 | IRAK-1-4 Inhibitor I 0.136 | ibrutinib 0.008 | ralimetinib -0.119 | [10] 0.18 | [11] 0.03 | pinometostat -0.028 | [12] -0.018 | [13] -0.014

TAOK2 (UniProt Q9UL54)
inactive: erlotinib -0.043 | [14] -0.019 | [2] 0.156 | [5] 0.029 | [7] -0.014 | [8] 0.029 | IRAK-1-4 Inhibitor I -0.132 | ralimetinib 0.09 | [15] -0.041 | [10] 0.083 | [11] 0.001 | pinometostat 0.031 | [12] -0.044 | [13] 0.127

SUN1 isoform 9 (UniProt O94901)
inactive: erlotinib 0.055 | [1] 0.037 | [2] 0.032 | [3] 0.066 | [5] -0.052 | [6] 0.066 | [7] 0.057 | [8] 0.094 | IRAK-1-4 Inhibitor I -0.028 | [9] -0.114 | ralimetinib 0.067 | [15] 0.115 | [10] -0.149 | [11] 0.042 | pinometostat 0.128 | [12] 0.127 | [13] -0.05
active: [14] -0.346

SYNE2 isoform 2 (UniProt Q8WXH0)
active: [1] -0.672
inactive: erlotinib 0.405 | [2] -0.301 | [3] 0.084 | [4] -0.027 | [5] -0.007 | [6] 0.001 | [7] -0.045 | [8] 0.029 | IRAK-1-4 Inhibitor I 0.046 | ibrutinib -0.037 | [9] 0.059 | ralimetinib 0.01 | [10] 0.078 | [11] 0.059 | pinometostat -0.024 | [12] 0 | [13] 0.044

SMARCB1 (UniProt Q12824)
inactive: [7] 0.038 | [8] 0.025 | IRAK-1-4 Inhibitor I -0.082 | pinometostat 0.179 | [13] -0.031

TACC2 (UniProt O95359)
UniProt O95359, sequence (O95359 whole entry, looked up): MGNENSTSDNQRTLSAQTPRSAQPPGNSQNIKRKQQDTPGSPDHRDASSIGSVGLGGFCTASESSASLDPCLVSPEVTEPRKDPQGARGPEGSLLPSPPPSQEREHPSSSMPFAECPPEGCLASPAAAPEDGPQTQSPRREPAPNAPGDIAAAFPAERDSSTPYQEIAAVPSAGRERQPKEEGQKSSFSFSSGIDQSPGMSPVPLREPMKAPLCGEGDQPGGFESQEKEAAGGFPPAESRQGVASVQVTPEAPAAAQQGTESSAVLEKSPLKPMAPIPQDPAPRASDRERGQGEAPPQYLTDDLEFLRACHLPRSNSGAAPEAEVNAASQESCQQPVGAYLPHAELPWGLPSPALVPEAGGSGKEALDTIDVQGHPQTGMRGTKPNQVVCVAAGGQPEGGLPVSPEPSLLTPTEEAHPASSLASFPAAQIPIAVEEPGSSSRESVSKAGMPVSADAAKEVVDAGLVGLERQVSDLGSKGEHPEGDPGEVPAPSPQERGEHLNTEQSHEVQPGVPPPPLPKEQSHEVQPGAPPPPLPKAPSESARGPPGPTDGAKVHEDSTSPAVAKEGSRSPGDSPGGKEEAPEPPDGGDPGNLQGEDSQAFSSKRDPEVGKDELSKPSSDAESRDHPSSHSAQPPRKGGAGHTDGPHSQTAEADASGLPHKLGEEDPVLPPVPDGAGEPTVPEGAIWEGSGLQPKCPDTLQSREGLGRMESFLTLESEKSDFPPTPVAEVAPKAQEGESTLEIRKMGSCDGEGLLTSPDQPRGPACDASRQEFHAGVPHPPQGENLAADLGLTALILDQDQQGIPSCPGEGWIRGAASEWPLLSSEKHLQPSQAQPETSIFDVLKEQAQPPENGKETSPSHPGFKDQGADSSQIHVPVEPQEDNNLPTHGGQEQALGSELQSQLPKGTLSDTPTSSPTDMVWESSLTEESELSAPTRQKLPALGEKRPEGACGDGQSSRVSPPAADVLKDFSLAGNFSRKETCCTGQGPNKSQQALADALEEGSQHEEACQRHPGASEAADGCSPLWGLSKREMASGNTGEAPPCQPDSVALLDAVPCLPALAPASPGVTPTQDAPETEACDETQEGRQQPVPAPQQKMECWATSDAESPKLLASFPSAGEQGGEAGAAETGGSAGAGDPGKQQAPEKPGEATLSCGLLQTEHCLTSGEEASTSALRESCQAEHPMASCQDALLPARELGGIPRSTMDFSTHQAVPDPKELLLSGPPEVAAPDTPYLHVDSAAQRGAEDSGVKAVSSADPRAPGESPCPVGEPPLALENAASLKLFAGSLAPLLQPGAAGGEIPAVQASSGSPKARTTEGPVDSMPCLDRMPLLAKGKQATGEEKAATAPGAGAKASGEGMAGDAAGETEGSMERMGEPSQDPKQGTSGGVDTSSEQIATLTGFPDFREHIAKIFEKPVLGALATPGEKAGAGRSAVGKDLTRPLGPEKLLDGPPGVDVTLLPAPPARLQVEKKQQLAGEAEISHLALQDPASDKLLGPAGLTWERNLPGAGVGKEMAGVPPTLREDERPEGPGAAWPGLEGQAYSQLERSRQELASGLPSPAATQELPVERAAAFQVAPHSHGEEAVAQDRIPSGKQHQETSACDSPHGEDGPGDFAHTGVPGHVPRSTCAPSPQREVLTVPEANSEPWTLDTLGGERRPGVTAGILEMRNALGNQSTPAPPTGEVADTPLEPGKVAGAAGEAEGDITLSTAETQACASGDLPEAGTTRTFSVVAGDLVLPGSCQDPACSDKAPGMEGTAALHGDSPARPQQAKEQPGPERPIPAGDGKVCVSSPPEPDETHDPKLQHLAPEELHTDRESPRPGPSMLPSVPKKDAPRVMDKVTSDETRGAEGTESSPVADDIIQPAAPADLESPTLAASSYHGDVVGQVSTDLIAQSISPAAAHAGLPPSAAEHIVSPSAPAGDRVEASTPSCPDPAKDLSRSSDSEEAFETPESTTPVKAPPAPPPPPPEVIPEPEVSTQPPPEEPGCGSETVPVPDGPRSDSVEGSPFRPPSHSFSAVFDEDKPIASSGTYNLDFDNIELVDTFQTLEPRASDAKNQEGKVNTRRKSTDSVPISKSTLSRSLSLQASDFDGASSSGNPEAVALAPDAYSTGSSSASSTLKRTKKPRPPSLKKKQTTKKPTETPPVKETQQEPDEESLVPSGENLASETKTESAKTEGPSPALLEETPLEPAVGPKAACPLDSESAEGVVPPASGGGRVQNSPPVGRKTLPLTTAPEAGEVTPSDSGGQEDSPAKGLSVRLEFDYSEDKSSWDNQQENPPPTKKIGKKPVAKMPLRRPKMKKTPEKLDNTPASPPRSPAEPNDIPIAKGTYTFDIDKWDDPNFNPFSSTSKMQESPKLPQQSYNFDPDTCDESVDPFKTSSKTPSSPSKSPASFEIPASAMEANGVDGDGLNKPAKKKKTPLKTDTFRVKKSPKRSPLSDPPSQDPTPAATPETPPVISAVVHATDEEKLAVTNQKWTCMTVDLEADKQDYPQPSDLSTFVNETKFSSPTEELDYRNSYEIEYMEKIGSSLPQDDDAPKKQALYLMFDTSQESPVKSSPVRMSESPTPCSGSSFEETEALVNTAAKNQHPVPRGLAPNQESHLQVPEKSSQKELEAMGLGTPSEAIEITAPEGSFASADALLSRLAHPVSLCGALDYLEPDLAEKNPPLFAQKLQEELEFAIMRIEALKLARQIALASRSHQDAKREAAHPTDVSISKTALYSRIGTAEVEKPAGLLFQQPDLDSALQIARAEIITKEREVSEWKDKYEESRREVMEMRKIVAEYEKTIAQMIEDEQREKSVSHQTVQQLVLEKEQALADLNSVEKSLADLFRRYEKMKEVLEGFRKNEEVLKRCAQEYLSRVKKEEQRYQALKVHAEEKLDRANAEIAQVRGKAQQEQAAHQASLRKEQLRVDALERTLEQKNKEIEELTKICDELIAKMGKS
inactive: erlotinib -0.219 | [1] 0.008 | [2] 0.06 | [3] 0.005 | [4] 0.075 | [5] -0.128 | [6] 0.014 | [7] 0.014 | [8] -0.026 | ibrutinib -0.058 | [9] 0.054 | ralimetinib 0.108 | [10] -0.205 | [11] -0.007 | [12] 0.069 | [13] 0.058

SMDT1 (UniProt Q9H4I9)
inactive: [1] 0.012 | [14] -0.032 | [3] 0.044 | [4] 0.067 | [6] 0.044 | [7] 0.01 | [8] 0.036 | IRAK-1-4 Inhibitor I 0.039 | ibrutinib 0.036 | [9] -0.026 | [15] -0.012 | pinometostat -0.043 | [13] 0.027

SLC9A6 isoform 3 (UniProt Q92581)
UniProt Q92581, sequence (Q92581 whole entry, looked up): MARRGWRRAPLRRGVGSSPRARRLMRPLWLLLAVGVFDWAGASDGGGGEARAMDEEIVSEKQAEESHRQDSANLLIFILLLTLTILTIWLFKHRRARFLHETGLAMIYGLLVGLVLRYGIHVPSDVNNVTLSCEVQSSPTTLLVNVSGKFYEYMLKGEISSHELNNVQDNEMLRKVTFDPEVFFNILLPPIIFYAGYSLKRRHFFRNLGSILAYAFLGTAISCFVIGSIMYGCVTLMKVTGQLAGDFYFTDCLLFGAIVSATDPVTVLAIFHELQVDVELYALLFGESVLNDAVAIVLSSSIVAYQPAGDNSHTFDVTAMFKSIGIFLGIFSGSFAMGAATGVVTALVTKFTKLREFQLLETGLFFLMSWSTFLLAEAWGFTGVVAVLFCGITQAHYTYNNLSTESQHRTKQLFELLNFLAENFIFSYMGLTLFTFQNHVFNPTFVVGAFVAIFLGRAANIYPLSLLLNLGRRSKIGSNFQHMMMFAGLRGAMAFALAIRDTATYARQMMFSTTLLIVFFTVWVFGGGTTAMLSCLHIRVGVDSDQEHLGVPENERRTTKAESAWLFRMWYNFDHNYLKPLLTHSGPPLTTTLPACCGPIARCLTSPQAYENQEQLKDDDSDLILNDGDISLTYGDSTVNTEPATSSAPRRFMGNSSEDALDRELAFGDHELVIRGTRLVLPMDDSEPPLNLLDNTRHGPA
inactive: erlotinib 0.006 | [1] 0.013 | [2] -0.103 | [3] -0.022 | [4] 0.18 | [6] -0.068 | [7] 0.021 | [8] 0.006 | ibrutinib -0.012 | [9] 0.004 | [10] 0.051 | [13] 0.075

SPAG9 isoform 4 (UniProt O60271)
inactive: erlotinib 0.019 | [1] 0.048 | [2] -0.087 | [3] -0.103 | [4] -0.065 | [5] 0.272 | [6] 0.04 | [7] 0.03 | [8] 0.119 | IRAK-1-4 Inhibitor I -0.027 | ibrutinib 0.349 | [9] 0.14 | ralimetinib 0.191 | [10] -0.202 | [11] 0.049 | pinometostat 0.061 | [12] -0.003 | [13] -0.243

SNRK (UniProt Q9NRH2)
inactive: IRAK-1-4 Inhibitor I -0.126 | pinometostat -0.087

SLC46A1 (UniProt Q96NT5)
inactive: erlotinib 0.094 | [1] -0.017 | [2] -0.054 | [3] -0.042 | [6] 0 | [7] -0.193 | [8] 0.091 | [9] -0.008 | [10] -0.04 | [13] -0.049

TCOF1 isoform 6 (UniProt Q13428)
UniProt Q13428, sequence (Q13428 whole entry, looked up): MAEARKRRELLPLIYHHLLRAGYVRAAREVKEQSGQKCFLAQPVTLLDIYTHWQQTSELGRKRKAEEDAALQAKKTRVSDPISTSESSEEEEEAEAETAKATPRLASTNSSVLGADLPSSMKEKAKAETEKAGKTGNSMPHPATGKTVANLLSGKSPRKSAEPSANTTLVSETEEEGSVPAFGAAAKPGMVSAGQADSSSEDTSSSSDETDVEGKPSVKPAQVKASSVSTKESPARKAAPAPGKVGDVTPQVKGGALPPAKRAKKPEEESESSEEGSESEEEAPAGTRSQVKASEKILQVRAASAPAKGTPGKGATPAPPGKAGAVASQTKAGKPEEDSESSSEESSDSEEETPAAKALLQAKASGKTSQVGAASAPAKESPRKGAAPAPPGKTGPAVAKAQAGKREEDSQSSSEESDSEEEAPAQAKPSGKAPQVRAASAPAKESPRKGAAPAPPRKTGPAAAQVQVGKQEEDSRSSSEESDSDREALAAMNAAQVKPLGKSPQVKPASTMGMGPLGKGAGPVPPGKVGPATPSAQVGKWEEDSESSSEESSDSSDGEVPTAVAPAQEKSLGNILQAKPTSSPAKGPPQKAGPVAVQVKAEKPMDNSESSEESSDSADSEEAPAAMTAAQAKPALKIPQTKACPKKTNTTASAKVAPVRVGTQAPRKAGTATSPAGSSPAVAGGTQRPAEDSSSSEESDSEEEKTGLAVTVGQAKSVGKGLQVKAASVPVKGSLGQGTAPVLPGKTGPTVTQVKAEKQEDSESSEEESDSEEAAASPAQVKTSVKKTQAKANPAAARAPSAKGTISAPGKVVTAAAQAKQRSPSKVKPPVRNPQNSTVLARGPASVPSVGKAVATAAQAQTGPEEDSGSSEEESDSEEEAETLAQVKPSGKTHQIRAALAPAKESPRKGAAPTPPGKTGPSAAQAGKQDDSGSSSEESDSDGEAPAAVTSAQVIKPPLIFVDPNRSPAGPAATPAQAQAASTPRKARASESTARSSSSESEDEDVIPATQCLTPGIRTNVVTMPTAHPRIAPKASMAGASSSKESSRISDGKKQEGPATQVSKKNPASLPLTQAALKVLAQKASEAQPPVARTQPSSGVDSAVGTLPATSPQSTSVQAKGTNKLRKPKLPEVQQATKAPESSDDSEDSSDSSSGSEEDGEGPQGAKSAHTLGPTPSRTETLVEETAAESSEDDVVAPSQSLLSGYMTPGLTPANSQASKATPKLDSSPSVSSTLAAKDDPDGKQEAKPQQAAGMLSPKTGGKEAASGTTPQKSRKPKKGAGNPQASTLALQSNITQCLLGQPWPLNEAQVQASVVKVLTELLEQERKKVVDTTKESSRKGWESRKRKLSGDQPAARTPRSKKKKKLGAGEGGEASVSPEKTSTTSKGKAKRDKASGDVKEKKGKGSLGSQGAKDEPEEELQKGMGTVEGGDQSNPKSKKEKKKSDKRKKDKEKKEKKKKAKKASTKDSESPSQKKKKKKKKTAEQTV
inactive: erlotinib -0.234 | [2] 0.074 | [4] -0.045 | [5] 0.186 | [7] 0.002 | [8] 0.02 | IRAK-1-4 Inhibitor I 0.041 | ibrutinib 0.12 | ralimetinib 0.225 | [10] 0.092 | [11] -0.127 | pinometostat -0.121 | [12] 0 | [13] -0.155

TCOF1 isoform 3 (UniProt Q13428)
inactive: erlotinib 0.062 | [14] -0.193 | [2] -0.172 | [5] -0.056 | [7] 0.101 | [8] 0.012 | ralimetinib 0.522 | [15] -0.095 | [10] -0.01 | [11] 0.176 | [13] -0.642

THAP9 (UniProt Q9H5L6)
inactive: [3] 0.163 | [4] -0.211 | [5] 0.123 | [6] -0.057 | IRAK-1-4 Inhibitor I 0.07 | ibrutinib 0.002 | [9] -0.105 | ralimetinib 0.178 | [11] -0.025 | pinometostat -0.035 | [12] 0.027
active: [1] -0.733

TM7SF2 (UniProt O76062)
inactive: erlotinib -0.012 | [2] -0.05 | [5] -0.151 | ralimetinib -0.106 | [10] -0.124 | [11] -0.01 | [12] -0.134
